# KCNH2 3.1 block = blocks the human KCNH2 3.1 channel isoform; U2OS KCNH2 3.1, thallium flux FluxOr; hits give low values; activity change, % (tested at about 1.8 µM); 340,000 compounds, 0.95% hits; AID 720553;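 active = maximum activity change below -70%; inconclusive = maximum activity change from -70% to -50%; inactive = maximum activity change above -50%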;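 also: thallium influx rate constant from kinetic fluorescence after stimulation buffer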
#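 Steps: virus added to U2OS suspension (4 h, RT, dark); medium with 10% FBS added, cells plated, 37 C overnight; FluxOr/Red40 loading buffer 45 min RT; stimulation buffer, 2 min kinetic read; rate constant normalized.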
# EPAC2 antag = EPAC2 (human) antagonism. Q8WZA2. AID 720708. EPAC2 GEF exchange of Rap1B-BODIPY-GDP, fluorescence. Potency, µM (doses to about 114 µM), actives largely listed as inhibitors. 360,000 compounds, 0.18% hits; also: nearly all actives have a fitted effect of over 45% in size
# EPAC1 antagonist = EPAC1 (human) antagonism; EPAC1 GEF assay, Rap1b-BODIPY-GDP exchange fluorescence; O95398; Potency, µM (series often up to 115 µM), most hits filed as inhibitors; 360,000 compounds, 0.14% hits; AID 720709; also: nearly all actives have a fitted effect of over 50% in size
# KCNH2 WT inh = KCNH2 (human, wildtype) channel inhibition; Q12809; U2OS, BacMam KCNH2, thallium flux FluxOr; hits give low values; activity change, % at 1.84 µM; 340,000 compounds, 0.37% hits; AID 720551;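 active = maximum activity change below -70%; inconclusive = maximum activity change between -70% and -50%; inactive = maximum activity change above -50%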
#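 U2OS cells were transduced with wild-type KCNH2 virus (2.03 x 10^8 / mL) for 4 h at room temperature, then cultured overnight at 37 C. Thallium flux was read with FluxOr dye. Rate constants were normalized to DMSO controls.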
# EPAC2 ag = EPAC2 (human) agonism | Q8WZA2 | EPAC2 activation, biochemical qHTS; response scale: 100% = 6.5 mM cAMP response | Potency, µM (top dose mostly 154 µM), most hits filed as activators | 360,000 compounds, 0.079% hits; also: nearly all actives have a fitted effect of over 50% in size
#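 Guanine nucleotide exchange by EPAC2 is measured as reduced fluorescence of BODIPY-GDP once it is released from 250 nM Rap1B. Plates are read kinetically for 30 min at room temperature; results are scaled to 6.5 mM cAMP.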
# EPAC1 ag = activates human EPAC1 exchange factor. O95398. EPAC1 agonist qHTS, biochemical assay; response scale: 100% = response to 6.5 mM cAMP. Potency, µM (series often up to 154 µM), usual class: activators. 360,000 compounds, 0.073% hits. AID 720707; also: nearly all actives have a fitted effect of over 60% in size
#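 Normalized to 6.5 mM cAMP, activity reflects EPAC1-catalysed release of BODIPY-GDP from Rap1B, followed kinetically over 30 min at 480 nm excitation, 540 nm emission. Reaction contained 100 nM EPAC1, 250 nM Rap1B-BODIPY-GDP, 50 uM GDP.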
# Hits are given with their value; - = inactive; ? = inconclusive; . = no result shown. Sampled rows, rich in hits. Any-hit rate of the full collection: about 1.4%. Unless noted, calls follow the shape of the dose curve; as a rule, active = well fitted curve in the direction sought with a large enough effect; inconclusive = small, poorly fitted or top-dose-only effect, or another doubt; inactive = no such curve, though single readings can be large; an effect the other way counts as inactive or inconclusive.
SMILES,KCNH2 3.1 block,EPAC2 antag,EPAC1 antagonist,KCNH2 WT inh,EPAC2 ag,EPAC1 ag
COc1ccc(S(=O)(=O)N(CC(=O)N/N=C/c2cccs2)c2cc(C)cc(C)c2)cc1OC,-95,-,-,-,-,-
O=C(Cn1cc(Cl)ccc1=O)c1ccc(Cl)cc1,.,-,-,-134,-,-
NNC(=O)c1sccc1OCc1ccc(Cl)cc1Cl,-,-,-,-,-,-
COc1cc(Cl)c(CN2CCC(CO)(CCOc3ccccc3)CC2)cc1OC,-94.0,-,-,-74.1,-,-
O=C(O)/C=C/C(=O)c1ccc2c(c1)NC(=O)CO2,-,-,-,-,-,-
O=C(NCCN1CCN(Cc2ccc([N+](=O)[O-])cc2)CC1)C(=O)Nc1ccccc1,-82,-,-,?,-,-
CN(CC(=O)Nc1ccccc1Br)C(=O)Cn1[nH]c(=O)c2ccccc2c1=O,-,-,-,-,-,-
C=CCc1cc(C=Nc2ccc(N3CCOCC3)cc2)cc(OCC)c1O,-,-,-,-,-,-
N#Cc1ccc(N2C(=O)[C@@H]3C(C(=O)c4ccc5ccccc5n4)=NN[C@@H]3C2=O)cc1,-,-,-,-98,-,-
COc1ccc(CCC(=O)Nc2c(-c3ccc(N(C)C)cc3)[nH][nH]c2=O)cc1,.,-,50µM,.,?,-
CN1c2ccccc2C(O)=C(C(=S)Nc2ccc(F)c(Cl)c2)S1(=O)=O,-,-,-,-255,-,-
CN1CCN(C(=O)C2=C[C@H](c3ccc4c(c3)OCO4)C[C@H](OCCCCO)O2)CC1,-91,-,-,-,-,-
COc1ccccc1-n1cnnc1SCC(=O)Nc1ccccc1,-86,-,-,-,-,-
Cc1coc2c1C(=O)C(=O)c1c-2ccc2c(C)cccc12,-,-,79µM,-,-,-
Cc1cc(/C=C2\SC(=S)NC2=O)c(C)[nH]1,-,-,-,-,-,-
Cc1ccc(CNC(=O)CN2CCC(C(N)=O)CC2)cc1,-,-,-,-,-,-
CC(C)(C)CN1CCC(n2nccc2NC(=O)c2ccccc2Cl)CC1,-,-,-,-,-,-
COc1ccccc1NC(=S)NCCc1c[nH]c2ccccc12,-,-,-,-,-,-
Cn1cc(CN2CCC(n3nccc3NC(=O)c3ccccc3Cl)CC2)c2ccccc21,-,-,-,-79,-,-
CCN1C(N(C)C)=NC[C@@H]1Cc1ccccc1,-,-,-,-,-,-
CN1/C(=C\C=O)C(C)(C)c2ccccc21,-,-,-,-,-,-
N/C(=N\N=C/c1ccc(F)cc1)N/N=C\c1ccc(F)cc1,-72.9,-,-,-,-,-
CN(CCOc1ccccc1)CC(O)COc1ccccc1 (stereo not given),-,-,-,-,-,-
O=c1cc(CSc2ccc(Cl)cc2)[nH]c2[nH]n(-c3ccccc3)c(=O)c12,-,-,?,-,-,-
CNc1ccc2c3c(cccc13)C(=O)N(C)C2=O,-,-,-,-,?,100µM
SMILES,KCNH2 3.1 block,EPAC2 antag,EPAC1 antagonist,KCNH2 WT inh,EPAC2 ag,EPAC1 ag
CCOC(=O)C1(Cc2cccc(OC)c2)CCN(Cc2ccc(OC)c(O)c2)CC1,-77,-,-,-,-,-
CCCCN(C)C(=O)c1nc2ccccn2c1CN1CCC[C@H]1CO,-,-,-,-,-,-
FC(F)(F)c1cc(-c2ccco2)nc(-n2nc(C(F)(F)F)cc2C2CC2)n1,-143,-,-,-,-,-
CCC(C(=O)NCCc1ccc(OC)cc1OC)n1nc(C)n2c(cc3occc32)c1=O (stereo not given),-,-,-,-,-,-
c1ccc(C(c2ccccc2)c2noc(CN3CCN(C4CCCC4)CC3)n2)cc1,-,-,-,-,-,-
CCOC(=O)C1(CCOc2ccccc2)CCN(Cc2ccc(OC)c(COC)c2)CC1,?,-,-,-,-,-
Fc1ccc(Nc2c3c(nc4ccccc24)CCC3)cc1,-91,-,-,-,-,-
COc1ccc(N)c2c1C(=O)c1ccccc1C2=O,-98,-,-,-,-,-
Nc1nc(CN2CCN(Cc3ccccc3)CC2)nc(Nc2ccc3c(c2)OCCO3)n1,?,-,-,-,-,-
CC(CCN1CCC(n2nccc2NC(=O)c2ccccc2Cl)CC1)c1ccccc1 (stereo not given),-99,-,-,?,-,-
COc1cc(C2NC(=S)NC(C)=C2C(=O)c2ccccc2)ccc1O (stereo not given),-,-,-,-,-,-
Nc1nonc1-n1nnc(C(=O)N/N=C/c2ccc(OCc3ccccc3F)cc2)c1CN1CCCCC1,-100,-,-,-,-,-
COc1cc(NS(=O)(=O)c2ccc(NC(=S)NC(=O)CC(C)C)cc2)nc(OC)n1,-,-,-,-118,-,-
CC(C)N(Cc1nnc(-c2ccc(Cl)cc2)o1)C(=O)c1cc2ccccc2o1,-90.8,-,-,-,-,-
Cc1ccc(NC(=S)NCCc2c[nH]c3ccccc23)c(C)c1,-91,-,-,-,-,-
CC(C)OC(=O)N(C)C[C@@H]1OCc2cnnn2CCCC(=O)N([C@@H](C)CO)C[C@H]1C,-,-,-,-,-,-
CC(C)C(c1nnnn1Cc1ccc(F)cc1)N1CCN(Cc2ccc3c(c2)OCO3)CC1 (stereo not given),-71,-,-,-,-,-
O=c1c2ccccc2ncn1Cc1ccc(Cl)cc1,-98,-,-,-,-,-
CC(=O)c1ccccc1NC(=O)COC(=O)c1cc2ccccc2[nH]1,-,-,-,-,-,-
